# Reference: PubChem BioAssay
# Activity calls are given as the source filed them.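 How the source made its calls, unless noted: active means fluorescence slope higher than the sample average by over 3 SD (cut at about -0.22 in these data, passing the limit was not always enough); inactive means the rest.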
# What was measured:
# [1] = inhibitors of TNFa-induced NFkB p65 translocation, primary screen, imaging, HUVEC, MLSMR starter and 10KST1 sets (AID 438;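 active means inhibition above 20% together with a positive visual image hit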;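 further: compound added about 3h40 before a 20 min TNFalpha stimulation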;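 on inhibition: signal is the nuclear over cytoplasmic p65 intensity ratio per well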); conditions: HUVEC TNFa-induced p65 nuclear translocation; cell count: measured here: nuclei count (cytotoxicity indicator), at 2.08 µM; inhibition: at 2 µM, stronger effect = higher value, 0% TNFa-plus-vehicle, 100% no-TNFa wells
# [2] = reduction of polyQ htt aggregates in cells – imaging, exon1htt(103Q)mCFP cells, high-content imaging, primary screen (AID 483;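 active means visual image review flags a hit and inhibition of aggregation exceeds 20%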;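 further: compound exposure lasted 3 days before fixation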;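 on nuclei count: percent of the per-plate median nuclei count of sample wells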); conditions: exon1htt(103Q)mCFP cell line, aggregate imaging, at 2 µM; inhibition of aggregation: stronger effect = higher value; nuclei count: measured here: cell count, toxicity
# [3] = endothelial E-selectin expression blockers – imaging, HUVEC, immunofluorescence, MLSMR starter and 10KST1 sets, primary screen (AID 487;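 active means visually confirmed hit in the image check and inhibition above 20%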;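 on inhibition: signal is fraction of cell area covered by stained E-selectin grains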;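 on nuclei count: 100% = median nuclei count of all wells on the same plate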); conditions: HUVEC TNFalpha-induced E-selectin immunofluorescence imaging, at 2 µM; inhibition: stronger effect = higher value; nuclei count: measured here: cell number, toxicity
# [4] = molecular target: Voltage-gated potassium channel subunit beta-2 (Rattus norvegicus) (UniProt P62483); assay: inhibitors of rat Kvbeta2 reductase activity – biochemical, NADPH fluorescence, primary screen (AID 622); conditions: recombinant KvBeta, 4-cyanobenzaldehyde reduction, at 10 µM, stronger effect = higher value;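 further: slope of raw intensity against log time taken from 70 to 1610 s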
# Chain of Voltage-gated potassium channel subunit beta-2 (Rattus norvegicus) (P62483 whole entry, looked up): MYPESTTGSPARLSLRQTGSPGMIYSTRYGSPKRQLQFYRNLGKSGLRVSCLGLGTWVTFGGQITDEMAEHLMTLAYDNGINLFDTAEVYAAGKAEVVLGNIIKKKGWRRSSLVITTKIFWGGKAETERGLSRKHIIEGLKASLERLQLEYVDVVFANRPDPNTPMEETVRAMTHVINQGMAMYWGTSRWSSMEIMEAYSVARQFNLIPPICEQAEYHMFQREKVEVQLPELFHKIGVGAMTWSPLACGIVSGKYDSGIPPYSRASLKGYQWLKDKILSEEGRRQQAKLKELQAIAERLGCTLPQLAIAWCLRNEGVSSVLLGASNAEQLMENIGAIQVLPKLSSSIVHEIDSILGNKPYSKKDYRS
# [5] = molecular target: Voltage-gated potassium channel subunit beta-2 (Rattus norvegicus) (UniProt P62483); assay: enhancers of rat Kvbeta2 NADPH turnover – biochemical, NADPH fluorescence, primary screen (AID 623;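 active means NADPH fluorescence slope more negative than the mean of all samples by about 3 SD, 99.7% confidence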;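 further: fluorescence intensity change per second fitted from 20 to 320 s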); conditions: Recombinant KvBeta, NADPH fluorescence decrease slope, 10 min; at 10 µM; stronger effect = lower value
# [6] = molecular target: Alpha-2C adrenergic receptor (Homo sapiens) (UniProt P18825); assay: compounds altering alpha2C-coupled GIRK flux – cell-based, HEK293 alpha2C/GIRK1/2, thallium flux, primary screen (AID 624;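 active means fluorescence slope after compound addition differing from the mean of all screened samples at 99.7% confidence, in either direction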;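 further: slope of fluorescence ratio to pre-addition baseline per second over 15 to 24 s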); conditions: thallium flux BTC fluorescence, at 10 µM, actives lie on both sides
# Chain of Alpha-2C adrenergic receptor (Homo sapiens) (P18825 whole entry, looked up): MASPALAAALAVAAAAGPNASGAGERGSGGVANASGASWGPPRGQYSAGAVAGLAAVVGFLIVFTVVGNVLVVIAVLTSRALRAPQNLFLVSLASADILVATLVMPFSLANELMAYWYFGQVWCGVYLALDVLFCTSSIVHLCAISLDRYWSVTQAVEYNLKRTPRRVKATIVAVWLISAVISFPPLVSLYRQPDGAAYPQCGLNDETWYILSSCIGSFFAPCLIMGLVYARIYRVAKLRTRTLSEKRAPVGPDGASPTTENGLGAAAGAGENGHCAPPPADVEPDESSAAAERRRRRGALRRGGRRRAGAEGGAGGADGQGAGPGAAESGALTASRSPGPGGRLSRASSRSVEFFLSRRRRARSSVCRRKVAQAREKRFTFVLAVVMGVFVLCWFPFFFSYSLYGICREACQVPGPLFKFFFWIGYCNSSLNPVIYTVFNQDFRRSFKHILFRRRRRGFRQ
# [7] = blockers of RIG-like receptor reporter activation – cell-based, Sendai virus stimulus, luciferase, 10K MLSCN set, TLR/RLR signaling modifier project, primary screen (AID 602276;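 active means inhibition at or above 50% at 10 µM; inactive means inhibition below 50%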;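 further: firefly luciferase from ISG56 promoter only with Renilla not read in this screen; 0% = Sendai virus plus DMSO and 100% = medium plus DMSO without virus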); conditions: HEK293 RL24 IRF3 luciferase reporter, at 10 µM, stronger effect = higher value
# [8] = TLR3 IRF3 reporter activation blockers – cell-based, poly I:C stimulus, luciferase, 10K MLSCN set, primary screen (AID 602277;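 active means inhibition of the reporter signal at or above 50%; inactive means inhibition below 50%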); conditions: HEK293-TLR3 RL24 IRF3 luciferase reporter, at 10 µM, stronger effect = higher value
Structure (SMILES),cell count [1],inhibition [1],inhibition of aggregation [2],nuclei count [2] [%],inhibition [3],nuclei count [3] [%],fluorescence slope [4],NADPH fluorescence slope [5],slope [6],inhibition [7],inhibition [8]
CC1(C)OC(=O)C(=CNC(CCC(N)=O)C(=O)O)C(=O)O1 (stereo not drawn),679,3.6% (inactive),0.3% (inactive),117,-16.8% (inactive),108,-0.611 (inactive),-9.2e-07 (inactive),0.00611 (inactive),-19% (inactive),-5.5% (inactive)
CCCc1nnc(NC(=O)NCCN2C(=O)C3C4C=CC(C4)C3C2=O)s1 (stereo not drawn),700,-10.4% (inactive),-8.7% (inactive),76,-78.4% (inactive),125,-0.602 (inactive),1.8e-06 (inactive),0.00718 (inactive),-17.6% (inactive),-19.1% (inactive)
COC(=O)Oc1c(Br)c(=O)oc2ccccc12,594,7.7% (inactive),-8.6% (inactive),99.4,-49.4% (inactive),110,-0.443 (inactive),-3.2e-05 (inactive),0.00521 (inactive),-15.5% (inactive),-23.7% (inactive)
COc1ccc(-c2nc3cc(NC(=O)Cc4ccc(OC)c(OC)c4)ccc3o2)cc1,581,-25.3% (inactive),-10.5% (inactive),88.5,-13.5% (inactive),114,-0.468 (inactive),-4.6e-05 (inactive),0.00505 (inactive),-9.84% (inactive),-114% (inactive)
CCOC(=O)N1CCC(c2cc(=O)n3[nH]cc(C(=O)OC)c3n2)CC1,534,6.8% (inactive),-16.8% (inactive),58.3,7.4% (inactive),103,-0.541 (inactive),-1.8e-05 (inactive),0.00674 (inactive),16.5% (inactive),35.8% (inactive)
C=CCSc1nc(N)c2c(C)c(C)sc2n1,419,3% (inactive),29.2% (inactive),91.8,-20.5% (inactive),101,-0.404 (inactive),1.5e-05 (inactive),0.000164 (inactive),-7.96% (inactive),-46.7% (inactive)
O=C(NC1CCCCC1)C(c1ccccc1)N(Cc1ccco1)C(=O)Cn1cnc2ccccc21 (stereo not drawn),375,-1.6% (inactive),-19.6% (inactive),114,-70.5% (inactive),108,-0.586 (inactive),-3.7e-05 (inactive),0.00243 (inactive),9.18% (inactive),20.8% (inactive)
NC(=O)C(Cc1ccccc1)NS(=O)(=O)c1ccc(N2CCCC2=O)cc1 (stereo not drawn),570,-8.7% (inactive),4.5% (inactive),100,-5.1% (inactive),95.5,-0.585 (inactive),-4e-05 (inactive),0.00321 (inactive),8.09% (inactive),-25% (inactive)
CCN1C(=O)C2(C(C#N)=C(N)Oc3n[nH]c(C(C)C)c32)c2ccccc21 (stereo not drawn),679,-4.5% (inactive),-20.7% (inactive),104,2.2% (inactive),97,-0.485 (inactive),-3.1e-05 (inactive),0.005 (inactive),20.9% (inactive),21.2% (inactive)
Cc1ccc(C2=N/C(=C/N3CCOCC3)C(=O)O2)cc1,302,3.3% (inactive),14% (inactive),96.4,8.3% (inactive),98.9,-0.512 (inactive),-2.4e-05 (inactive),0.00711 (inactive),-49.1% (inactive),-197% (inactive)
CCOc1cc(C(=O)Nc2ncccn2)cc(OCC)c1OCC,280,6.6% (inactive),38% (active),103,-193% (inactive),100,-0.476 (inactive),-2.8e-05 (inactive),0.0062 (inactive),8.28% (inactive),27.2% (inactive)
CCCNS(=O)(=O)c1ccc(OCC(=O)NCc2ccco2)cc1,603,11.7% (inactive),-6% (inactive),110,-76.7% (inactive),126,-0.478 (inactive),8.5e-05 (inactive),0.00584 (inactive),-6.02% (inactive),-17.4% (inactive)
CCc1noc(C)c1C(=O)NCCc1ccc(OC)c(OC)c1,395,3.7% (inactive),-16.2% (inactive),121,11.4% (inactive),96.9,-0.468 (inactive),-4.2e-06 (inactive),0.00531 (inactive),14.3% (inactive),19.8% (inactive)
Clc1cc2c(c(Cn3cnc4ccccc43)c1)OCOC2,566,7.5% (inactive),11.8% (inactive),77.2,4.1% (inactive),89.8,-0.595 (inactive),-3e-05 (inactive),0.00307 (inactive),7.15% (inactive),-9.55% (inactive)
CCOC(=O)C1CCN(C(=O)C2(NC(=O)Nc3ccccc3Cl)CCCCC2)CC1,568,-4.9% (inactive),-41.9% (inactive),107,-54.8% (inactive),105,-0.626 (inactive),5.4e-06 (inactive),0.0059 (inactive),15% (inactive),20.6% (inactive)
O=c1c2cc(N3CCOCC3)ccc2[nH]c(=S)n1CCCN1CCCC1,739,3% (inactive),6.2% (inactive),105,-35% (inactive),106,-0.0484 (active),-1.6e-06 (inactive),0.00568 (inactive),3.61% (inactive),32.7% (inactive)
O=C(Cn1c(=O)oc2ccccc21)Nc1ccc(S(=O)(=O)N2CCCCC2)cc1,392,0.3% (inactive),-5.3% (inactive),89.6,-75.3% (inactive),126,-0.504 (inactive),-2.7e-05 (inactive),0.00415 (inactive),7.3% (inactive),14.4% (inactive)
CC1CCN(CCCNC(=O)c2coc3nc4ccccc4nc23)CC1,311,-0.8% (inactive),-17.9% (inactive),110,-33.9% (inactive),117,-0.351 (inactive),-3.5e-06 (inactive),0.00542 (inactive),-4.6% (inactive),46.6% (inactive)
CC(C)(C)SCCNC(=O)CN1C(=O)c2ccccc2S1(=O)=O,625,-4.2% (inactive),-13.2% (inactive),97.6,-29.7% (inactive),106,-0.499 (inactive),-8.2e-06 (inactive),0.00704 (inactive),3.26% (inactive),-7.98% (inactive)
O=C(O)c1ccc2c(c1)N(Cc1ccccc1F)C(=O)c1ccccc1S2=O (stereo not drawn),585,-1.2% (inactive),17.9% (inactive),64.2,-49.8% (inactive),107,-0.537 (inactive),-5.5e-07 (inactive),0.0062 (inactive),11.3% (inactive),7.14% (inactive)
CC(C)c1nnc(SCC(=O)NCc2ccco2)n1C,248,2.2% (inactive),-12.1% (inactive),77,21.4% (inactive),86.7,-0.485 (inactive),1.5e-05 (inactive),0.00695 (inactive),3.77% (inactive),97.8% (active)
CCC(c1nnnn1C(C)(C)C)N1CCN(C2CCCC2)CC1 (stereo not drawn),450,1.3% (inactive),-7.5% (inactive),124,-46.6% (inactive),128,-0.634 (inactive),-1.4e-05 (inactive),0.00353 (inactive),16.1% (inactive),9.37% (inactive)
Cc1cccc(NC(=O)COc2ccc(Br)cc2)n1,457,-12.1% (inactive),-8.7% (inactive),110,26.7% (inactive),124,-0.437 (inactive),6.5e-05 (inactive),0.00667 (inactive),2.6% (inactive),-9.96% (inactive)
CCN(CC)CCN1C(=O)Cn2c(C)c(C)c3cccc1c32,426,-6.7% (inactive),18.6% (inactive),93.7,-102% (inactive),232,-0.434 (inactive),-1.1e-05 (inactive),0.00506 (inactive),15% (inactive),24.1% (inactive)
Cc1ccc2c(C)nc(NC3=NCN(C(C)C)CN3)nc2c1,604,4.7% (inactive),5.5% (inactive),93.5,-33.7% (inactive),125,-0.543 (inactive),1.2e-05 (inactive),0.0049 (inactive),11.3% (inactive),14.9% (inactive)
CCOC(=O)C1CCN(c2c(NC3CCCc4ccccc43)c(=O)c2=O)CC1 (stereo not drawn),672,6.6% (inactive),-3.3% (inactive),86.1,-22.1% (inactive),98.7,-0.571 (inactive),-3e-05 (inactive),0.00585 (inactive),7.84% (inactive),29.9% (inactive)
Cc1ccccc1Nc1cc2ccccc2c(=O)[nH]1,481,-12.2% (inactive),-19.5% (inactive),102,-35% (inactive),98.8,-0.17 (inactive),1.6e-05 (inactive),0.00385 (inactive),-7.13% (inactive),20.8% (inactive)
COc1ccc(OC)c(-c2cc(C(=O)NCc3cccs3)no2)c1,248,1.3% (inactive),29.5% (inactive),101,-23.8% (inactive),124,-0.487 (inactive),-5.5e-06 (inactive),0.00616 (inactive),3.16% (inactive),32% (inactive)
